According to PubChem BioAssay (NCI):
The panel holds about 83,000 compounds, 20% with a hit somewhere; the sample as a whole holds those more often.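 Activity criterion: percent growth below 10, measured after cells in 96-well plates were exposed to a single compound concentration for 48 hours.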 Activity calls are given as the source filed them.

What was measured:
Assay in all cases: NCI-60 one-dose screen, 48 h (100 = growth as untreated, 0 = no growth, -100 = all killed)
Details in all cases: 10 µM
HT29 colon = system: HT29 colon
SNB-75 CNS = system: SNB-75 CNS
SNB-19 CNS = system: SNB-19 CNS
U251 CNS = system: U251 CNS
PC-3 prostate = system: PC-3 prostate
SK-MEL-5 melanoma = system: SK-MEL-5 melanoma
UACC-62 melanoma = system: UACC-62 melanoma
LOX IMVI melanoma = system: LOX IMVI melanoma
SK-MEL-28 melanoma = system: SK-MEL-28 melanoma
SK-MEL-2 melanoma = system: SK-MEL-2 melanoma
SN12C renal = system: SN12C renal
UO-31 renal = system: UO-31 renal
TK-10 renal = system: TK-10 renal
ACHN renal = system: ACHN renal
CAKI-1 renal = system: CAKI-1 renal
A498 renal = system: A498 renal
CCRF-CEM leukemia = system: CCRF-CEM leukemia
MOLT-4 leukemia = system: MOLT-4 leukemia
SR leukemia = system: SR leukemia

Measured: growth

Cc1cc(=O)[nH]c(N/N=C/c2ccccc2O)n1
inactive: HT29 colon 46.1% | SNB-75 CNS 89% | SNB-19 CNS 76.9% | U251 CNS 45.9% | PC-3 prostate 67.4% | SK-MEL-5 melanoma 90.8% | UACC-62 melanoma 92.3% | LOX IMVI melanoma 59.5% | SK-MEL-28 melanoma 86.3% | SK-MEL-2 melanoma 73.9% | SN12C renal 86.2% | UO-31 renal 43.6% | TK-10 renal 97.3% | ACHN renal 59.8% | CAKI-1 renal 82.3% | A498 renal 108% | CCRF-CEM leukemia 35% | MOLT-4 leukemia 67.3% | SR leukemia 26.8%

O=C1/C(=C\c2ccc(F)cc2)CN(C(=O)c2ccc([N+](=O)[O-])cc2)C/C1=C\c1ccc(F)cc1
active: HT29 colon -56.9% | U251 CNS 9.03% | LOX IMVI melanoma -53.3% | CCRF-CEM leukemia 7.75% | SR leukemia -19.3%
inactive: SNB-75 CNS 56.7% | SNB-19 CNS 67.5% | PC-3 prostate 28.6% | SK-MEL-5 melanoma 45.7% | UACC-62 melanoma 40.3% | SK-MEL-28 melanoma 65.1% | SK-MEL-2 melanoma 74.5% | SN12C renal 46.9% | UO-31 renal 24.3% | TK-10 renal 87.3% | ACHN renal 44.3% | CAKI-1 renal 39.4% | A498 renal 52% | MOLT-4 leukemia 27.2%

COc1cc(Cl)cc(-c2nn(-c3cccc(NC(=O)Nc4ccc(Cl)c(Cl)c4)c3)cc2-c2ccncc2)c1
active: HT29 colon 7.39% | U251 CNS 3.01% | PC-3 prostate -5.03% | SK-MEL-5 melanoma 3.51% | UACC-62 melanoma 4.38% | LOX IMVI melanoma 9.24% | SK-MEL-2 melanoma -32.1% | UO-31 renal 0.635% | ACHN renal 9.65% | CAKI-1 renal 7.49% | A498 renal -9.54% | CCRF-CEM leukemia 5.73% | MOLT-4 leukemia -16.1% | SR leukemia -18.5%
inactive: SNB-75 CNS 16.2% | SNB-19 CNS 17.8% | SK-MEL-28 melanoma 23.2% | SN12C renal 15.5% | TK-10 renal 19.8%

N=C(N)c1ccc(-c2ccc(-c3cccs3)s2)s1
active: HT29 colon -79.5% | SNB-75 CNS -31.7% | SNB-19 CNS -13.4% | U251 CNS -85.9% | PC-3 prostate 5.1% | SK-MEL-5 melanoma -9.08% | UACC-62 melanoma -90.7% | LOX IMVI melanoma -75.7% | SK-MEL-28 melanoma -94.7% | SK-MEL-2 melanoma -0.961% | SN12C renal -74.9% | UO-31 renal -77.1% | TK-10 renal -51.1% | CAKI-1 renal -49% | A498 renal -32.6% | CCRF-CEM leukemia -52.3% | MOLT-4 leukemia -55.7% | SR leukemia -50.9%
inactive: ACHN renal 66.4%

CCCCCCc1cc(N=Nc2ccc(S(=O)(=O)Nc3cc(C)nc(C)n3)cc2)c(O)cc1O
inactive: HT29 colon 95.6% | SNB-75 CNS 91.8% | SNB-19 CNS 103% | U251 CNS 100% | PC-3 prostate 96.2% | SK-MEL-5 melanoma 98.9% | UACC-62 melanoma 105% | LOX IMVI melanoma 96.2% | SK-MEL-28 melanoma 115% | SK-MEL-2 melanoma 90.5% | SN12C renal 97.2% | UO-31 renal 74.5% | TK-10 renal 107% | ACHN renal 99.1% | CAKI-1 renal 98.9% | A498 renal 98.7% | CCRF-CEM leukemia 94.8% | MOLT-4 leukemia 88.7% | SR leukemia 91.9%

Nc1ccccc1NC(=O)CCCCC(=O)Nc1ccc2c(c1)/C(=C/c1ccc[nH]1)C(=O)N2
inactive: HT29 colon 67.2% | SNB-75 CNS 16.9% | SNB-19 CNS 76.4% | U251 CNS 48.5% | PC-3 prostate 81.6% | SK-MEL-5 melanoma 87.7% | UACC-62 melanoma 58% | LOX IMVI melanoma 85.2% | SK-MEL-28 melanoma 86.1% | SK-MEL-2 melanoma 46.2% | SN12C renal 66.9% | UO-31 renal 72.2% | TK-10 renal 68.2% | ACHN renal 92.7% | CAKI-1 renal 81.6% | CCRF-CEM leukemia 50.7% | MOLT-4 leukemia 47.7% | SR leukemia 62.7%
active: A498 renal -5.06%

COc1ccc(-c2nc(-c3nc4ccc(Cl)cc4[nH]3)c3ccccn23)cc1
active: SNB-75 CNS -89.4% | U251 CNS 7.5% | UO-31 renal -24.8% | TK-10 renal -12.1% | ACHN renal 0.296% | CAKI-1 renal -13% | A498 renal -3.43%
inactive: HT29 colon 34.7% | SNB-19 CNS 20.3% | PC-3 prostate 55.9% | SK-MEL-5 melanoma 50.7% | UACC-62 melanoma 82.5% | LOX IMVI melanoma 30.4% | SK-MEL-28 melanoma 12% | SK-MEL-2 melanoma 41% | SN12C renal 52.7% | CCRF-CEM leukemia 82.7% | MOLT-4 leukemia 74.4% | SR leukemia 40.3%

NC(=O)CC1(c2ccccc2)CCCCC1
inactive: HT29 colon 104% | SNB-75 CNS 95.3% | SNB-19 CNS 105% | U251 CNS 102% | PC-3 prostate 99.4% | SK-MEL-5 melanoma 106% | UACC-62 melanoma 107% | LOX IMVI melanoma 96.1% | SK-MEL-28 melanoma 110% | SK-MEL-2 melanoma 102% | SN12C renal 101% | UO-31 renal 93.1% | TK-10 renal 109% | ACHN renal 104% | CAKI-1 renal 96.8% | A498 renal 102% | CCRF-CEM leukemia 98.9% | MOLT-4 leukemia 94.2% | SR leukemia 90.9%

CC(C)(C#N)Nc1ccccc1
inactive: HT29 colon 99.5% | SNB-75 CNS 79.5% | SNB-19 CNS 98.9% | U251 CNS 95.4% | PC-3 prostate 108% | SK-MEL-5 melanoma 107% | UACC-62 melanoma 98.5% | LOX IMVI melanoma 97.8% | SK-MEL-28 melanoma 111% | SK-MEL-2 melanoma 109% | SN12C renal 98.8% | UO-31 renal 103% | TK-10 renal 115% | ACHN renal 97.8% | CAKI-1 renal 83.5% | A498 renal 103% | CCRF-CEM leukemia 97.1% | MOLT-4 leukemia 102% | SR leukemia 116%

CC(=O)O[C@]1(C)CC[C@H]2[C@H](CNCCc3ccc(Cl)cc3)C(=O)O[C@@H]2C2=C(C)C(=O)C[C@H]21
inactive: HT29 colon 90% | SNB-75 CNS 64.1% | SNB-19 CNS 79.4% | U251 CNS 91.3% | PC-3 prostate 86.9% | SK-MEL-5 melanoma 92.2% | UACC-62 melanoma 97.9% | LOX IMVI melanoma 90.6% | SK-MEL-28 melanoma 101% | SK-MEL-2 melanoma 114% | SN12C renal 94.2% | UO-31 renal 78.1% | TK-10 renal 97.7% | ACHN renal 96.2% | CAKI-1 renal 98.5% | A498 renal 86.9% | CCRF-CEM leukemia 83.6% | MOLT-4 leukemia 71% | SR leukemia 81.4%

CC(=O)N(C)c1ccc(Nc2ccc(Nc3ccc(N(C)C(C)=O)cc3)c3c2C(=O)c2ccccc2C3=O)cc1
inactive: HT29 colon 68.6% | SNB-75 CNS 73.9% | SNB-19 CNS 88.4% | U251 CNS 77.3% | PC-3 prostate 38.3% | SK-MEL-5 melanoma 79% | UACC-62 melanoma 88.8% | LOX IMVI melanoma 55% | SK-MEL-28 melanoma 106% | SK-MEL-2 melanoma 82.8% | SN12C renal 71.4% | UO-31 renal 25.9% | TK-10 renal 79% | ACHN renal 64.3% | CAKI-1 renal 30.2% | A498 renal 110% | CCRF-CEM leukemia 55.7% | MOLT-4 leukemia 56.8% | SR leukemia 72.6%

O=C(Nc1cccc(-n2cc(-c3ccncc3)c(-c3cc(O)cc(Cl)c3)n2)c1)c1ccc(N2CCOCC2)c(C(F)(F)F)c1
active: U251 CNS -9.64% | LOX IMVI melanoma -48.7% | SK-MEL-28 melanoma -52.4% | UO-31 renal 3.98% | MOLT-4 leukemia -29.7% | SR leukemia -12.4%
inactive: HT29 colon 16.9% | SNB-75 CNS 23.1% | SNB-19 CNS 12.1% | PC-3 prostate 19.1% | SK-MEL-5 melanoma 32.2% | UACC-62 melanoma 10.8% | SK-MEL-2 melanoma 22.9% | SN12C renal 46.4% | TK-10 renal 70.3% | ACHN renal 20.7% | CAKI-1 renal 14.8% | A498 renal 72.7% | CCRF-CEM leukemia 13.1%

COc1cc(Cl)cc(-c2nn(-c3cccc(NC(=O)c4ccc(N5CCOCC5)c(C(F)(F)F)c4)c3)cc2-c2ccncc2)c1
inactive: HT29 colon 21.2% | SNB-75 CNS 34.9% | SNB-19 CNS 75.5% | U251 CNS 32.3% | PC-3 prostate 29.1% | SK-MEL-5 melanoma 71.5% | UACC-62 melanoma 67.8% | LOX IMVI melanoma 47.3% | SK-MEL-28 melanoma 53.2% | SK-MEL-2 melanoma 64.9% | SN12C renal 79.8% | UO-31 renal 40.7% | TK-10 renal 90.6% | ACHN renal 50.1% | CAKI-1 renal 46.7% | A498 renal 31.5% | CCRF-CEM leukemia 31.7% | MOLT-4 leukemia 38.3% | SR leukemia 18.4%

COc1cc(/C=C/C(=O)c2ccc(Cl)cc2)ccc1OS(=O)(=O)c1ccc(C)cc1
inactive: HT29 colon 28.5% | SNB-75 CNS 105% | SNB-19 CNS 98.5% | U251 CNS 83.7% | PC-3 prostate 76.1% | SK-MEL-5 melanoma 100% | UACC-62 melanoma 79.4% | SK-MEL-28 melanoma 106% | SK-MEL-2 melanoma 108% | SN12C renal 86.6% | UO-31 renal 74.2% | TK-10 renal 116% | ACHN renal 94.3% | CAKI-1 renal 82.5% | A498 renal 86.3% | CCRF-CEM leukemia 12.9%
active: LOX IMVI melanoma 2.55% | MOLT-4 leukemia -2.36% | SR leukemia -13.8%

CCCC#CCN(CC)CC
inactive: HT29 colon 104% | SNB-75 CNS 97.1% | SNB-19 CNS 100% | U251 CNS 91.2% | PC-3 prostate 86% | SK-MEL-5 melanoma 104% | UACC-62 melanoma 99.1% | LOX IMVI melanoma 102% | SK-MEL-28 melanoma 108% | SK-MEL-2 melanoma 114% | SN12C renal 95.8% | UO-31 renal 83.5% | TK-10 renal 99.2% | ACHN renal 106% | CAKI-1 renal 88.2% | A498 renal 105% | CCRF-CEM leukemia 95% | MOLT-4 leukemia 109% | SR leukemia 101%
